# This is a sample that favours compounds with a hit; in the whole collection about 0.77% have one here.
# IL2 activator: qHTS of IL-2 Activators | activation, % (series mostly up to about 46 µM) | IL-2 activation reporter assay, cell-based qHTS; stimulated with anti-CD3/CD4/CD28 beads; in transgenic mouse T cells | hit rate 0.065% among 360,000; in the data active means activation above about 50%; inconclusive means mostly about 30% to 49%
#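 EGFP and DsRed fluorescence is measured by plate cytometry in unstimulated transgenic mouse T cells exposed to compound for 60 minutes, then stimulated 18 hours at 37 degrees C with anti-CD3/anti-CD4 beads plus anti-CD28.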
# PKM2 activator: qHTS Assay for Activators of Human Muscle isoform 2 Pyruvate Kinase; Potency, µM (titrated, usually from 57.5 µM), most hits filed as activators; hit rate 0.34% among 260,000; purified PKM2, Kinase-Glo ATP luminescence, activation; response scale: 0% is enzyme alone, no compound; Pyruvate kinase PKM (Homo sapiens), P14618; further: nearly all actives have a fitted effect of over 55% in size
#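 hPK-M2, >95% pure; 0.1 mM ADP / 0.5 mM PEP final; imidazole pH7.2 buffer w/ 7 mM MgCl2, 50 mM KCl; 1 h RT; Kinase-Glo lum. Intermediate enzyme activity for dual inhibitor/activator qHTS.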
# KAT2A inh: qHTS Assay for Inhibitors of GCN5L2; Histone acetyltransferase KAT2A (Homo sapiens), Q92830; GCN5L2 HAT assay, ThioGlo1 CoA-SH fluorescence; Potency, µM (titrated, usually from 58.9 µM), most hits filed as inhibitors; hit rate 0.21% among 390,000; AID 504327, 2011
#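 Free CoA generated was detected with ThioGlo1 (50uM) fluorescence at Ex340nm/Em540nm, read immediately and after 20 min at room temperature. Enzyme, 20 nM in HEPES pH 7.5 buffer, saw compounds 15 min before adding 75uM H3(1-25) peptide and 70uM acetyl-CoA.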
# Vif-A3G inh: qHTS for Inhibitors of Vif-A3G Interactions: qHTS; hit rate 0.076% among 410,000; Potency, µM (highest dose often 46.1 µM), hits mostly inhibitors; AID 602310, 2012; HeLa A3G-eYFP + Vif (tagged APOBEC3G with the HIV-1 protein that degrades it), YFP fluorescence, overnight; DNA dC->dU-editing enzyme APOBEC-3G (Homo sapiens), Q9HC16; further: nearly all actives have a fitted effect of over 60% in size
# Target sequence (Q9HC16 whole entry, looked up): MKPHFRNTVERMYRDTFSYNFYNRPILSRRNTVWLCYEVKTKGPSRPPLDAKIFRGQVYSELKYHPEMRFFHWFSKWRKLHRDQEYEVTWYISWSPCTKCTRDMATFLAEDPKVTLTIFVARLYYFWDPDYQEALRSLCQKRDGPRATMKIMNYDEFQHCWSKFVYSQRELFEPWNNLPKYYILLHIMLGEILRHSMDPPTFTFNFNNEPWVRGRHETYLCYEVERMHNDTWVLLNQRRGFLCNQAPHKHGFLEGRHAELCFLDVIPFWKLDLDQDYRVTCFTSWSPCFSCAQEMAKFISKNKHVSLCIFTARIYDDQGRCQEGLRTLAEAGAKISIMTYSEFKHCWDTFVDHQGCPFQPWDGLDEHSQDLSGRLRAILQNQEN
#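 Read-out is eYFP fluorescence (Ex 488/Em 500-530) from Vif-expressing HeLa A3G-eYFP cells; more signal means A3G escaped Vif-mediated degradation. Cells plated overnight, compound pinned in, incubated overnight at 37 deg C.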
# Vif-APOBEC3F blk: qHTS for Inhibitors of Vif-A3F Interactions: qHTS | Potency, µM (titrated, usually from 46.1 µM) | HeLa A3F-eYFP + Vif (tagged APOBEC3F with the HIV-1 protein that degrades it), YFP fluorescence increase | hit rate 0.2% among 390,000; further: nearly all actives have a fitted effect of over 65% in size
#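 HeLa cells stably expressing Vif plus C-terminally eYFP-tagged A3F were seeded, incubated overnight at 37 deg C, dosed with compound, incubated overnight again at 37 deg C. Yellow fluorescence (Ex 488/Em 500-530) reported blocked Vif-mediated A3F-eYFP degradation.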
# GoLoco inh red: qHTS Assay for Inhibitors of RGS12 GoLoco Motif Activity (Red Fluorophore); Guanine nucleotide-binding protein G(i) subunit alpha-1 (Homo sapiens), P63096; Gai1:RGS12 GoLoco peptide FP, rhodamine, 10 min; Potency, µM (doses to about 61.6 µM), most hits filed as inhibitors; hit rate 0.44% among 230,000; AID 880, 2007; active means well fitted inhibition curve with a large enough effect, not every such curve was filed as active; inactive means no such curve, though single readings can be large or run the other way; further: nearly all actives have a fitted effect of over 30% in size
# Target sequence (P63096 whole entry, looked up): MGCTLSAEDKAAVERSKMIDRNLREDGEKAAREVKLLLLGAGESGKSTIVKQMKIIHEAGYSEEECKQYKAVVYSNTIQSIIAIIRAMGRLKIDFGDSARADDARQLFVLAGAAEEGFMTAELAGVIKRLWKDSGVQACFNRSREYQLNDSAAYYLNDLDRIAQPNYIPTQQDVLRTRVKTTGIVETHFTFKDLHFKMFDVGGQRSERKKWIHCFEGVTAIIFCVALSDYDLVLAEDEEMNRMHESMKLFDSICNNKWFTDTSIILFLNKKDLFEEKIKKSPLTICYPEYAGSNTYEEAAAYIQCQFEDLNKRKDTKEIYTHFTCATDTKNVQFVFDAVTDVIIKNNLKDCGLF
# A number is an active result; – = inactive; ? = inconclusive; · = no result given; ! = repeats disagree; [ ] = dose if it differs, or a comment. Unless noted, the call rests on the fitted dose curve; in most records, active means well fitted curve in the direction sought with a large enough effect; inconclusive means small, poorly fitted or top-dose-only effect, or another doubt; inactive means no such curve, though single readings can be large; an effect the other way counts as inactive or inconclusive.
SMILES,IL2 activator,PKM2 activator,KAT2A inh,Vif-A3G inh,Vif-APOBEC3F blk,GoLoco inh red
CCOC(=O)c1ccc2c(c1)n(CC)c(/C=C/N(C)c1ccccc1)[n+]2CC,–,–,–,–,–,1.58µM
CCC(C)(C)C1CCC2(CC1)NC(=O)N(CC(=O)N1CCN(C(=O)c3ccco3)CC1)C2=O (centres undefined),–,·,–,–,–,·
C[N+]1(CC(=O)OC2CCCCCCCCCCC2)CCCC1,–,–,–,–,–,–
CCn1c(SCc2nc3ccccc3[nH]2)nnc1-c1ccccc1OC,–,–,–,–,–,–
CCS(=O)(=O)N1CCN(S(=O)(=O)c2ccc3ccccc3c2)CC1,–,?,–,–,–,·
CCOC(=O)c1c(-c2cccs2)csc1NC(=O)CSc1ncn[nH]1,–,28.2µM,–,–,–,–
Cc1ccc(N=C2NC(=O)/C(=C/c3cccn3C)S2)cc1,–,–,–,5.01µM,?,–
COc1ccccc1C=NNc1ccc([N+](=O)[O-])cn1,72.8,·,·,–,–,·
Cc1ccccc1-n1c(C)cc(/C=N/Nc2ccc([N+](=O)[O-])cn2)c1C,–,–,–,–,–,3.16µM
COc1ccc2oc(=O)c(C(=O)Nc3ccccc3C)cc2c1,–,–,?,–,–,·
Cc1ccc(NC(=O)CSc2ncccn2)c([N+](=O)[O-])c1,–,–,–,–,–,–
Cc1ccc(/C=N/NC(=O)c2cc(C)oc2C)cc1,–,–,–,7.94µM,–,–
O=C(NCCc1cccs1)c1ccc(Cl)cc1,–,–,–,–,–,–
CCOC(=O)c1c(NC(=O)C2COc3ccccc3O2)sc2c1CCN(Cc1ccccc1)C2 (centres undefined),–,–,–,–,–,–
COc1ccc(C)cc1N(CC(=O)Nc1cccnc1)S(=O)(=O)c1ccccc1,–,–,–,–,–,–
COc1cc(/C=C2\CC/C(=C\c3ccc(OCCO)c(OC)c3)C2=O)ccc1OCCO,162.9,–,–,–,?,–
Cc1cc(S(=O)(=O)Nc2ccc3c(c2)COC3=O)ccc1F,–,11.2µM,–,–,–,–
CN(C)c1ccc(/C=C/C(=O)c2ccc(O)cc2)cc1,–,·,·,?,7.94µM,·
NC(=O)C[n+]1cccc2ccccc21,–,–,–,–,–,11.2µM
Cc1cc(C)nc(SCc2ccc(C(=O)NN=C3CCCC3)cc2)n1,–,–,–,–,–,–
Cc1ccccc1OCc1nc2c3cnn(-c4ccccc4Br)c3ncn2n1,·,·,–,·,·,·
Cc1cc(C(F)(F)F)c(C#N)c(SCC(=O)Nc2nc3ccccc3s2)n1,–,–,–,?,22µM,–
N#Cc1ccccc1Cn1cc(/C=N/Nc2ccc([N+](=O)[O-])cn2)c2ccccc21,74.0,–,–,–,–,–
CCOC(=O)c1c(NC(=O)c2ccc(S(=O)(=O)N3CCC(C)CC3)cc2)sc2c1CCN(C)C2,·,·,–,?,10µM,·
N#C/C(=C\c1ccccc1)C(=O)NCCN1CCOCC1,–,–,–,–,–,–
SMILES,IL2 activator,PKM2 activator,KAT2A inh,Vif-A3G inh,Vif-APOBEC3F blk,GoLoco inh red
COc1ccc(OC)c2c1C(=O)C(Cl)=C(Cl)C2=O,–,–,12.6µM,–,–,0.447µM
CN1C(=O)/C(=C/c2ccc(-c3ccccc3[N+](=O)[O-])o2)SC1=Nc1ccc(Cl)c(C(=O)O)c1,–,–,–,–,–,14.1µM
Cc1ccc(S(=O)(=O)/N=c2\ccc(Cl)cn2C(F)F)cc1,–,25.1µM,–,–,–,–
CS(=O)(=O)N1CCN(c2ccccc2NC(=O)c2ccc(Br)o2)CC1,–,–,31.6µM,–,–,–
Clc1ccccc1Cn1c(/C=C/c2ccco2)nc2ccccc21,–,–,–,10µM,?,–
CSc1nsc(/C=C/Nc2ccc(C)cc2)c1C#N,–,–,·,12.6µM,?,–
Cc1c(C(=O)OC(C)C(C)C[N+](C)(C)C)oc2ccccc12 (centres undefined),–,–,–[0.501 µM],–,–,14.1µM
Cn1cc(/C=C2\SC(=O)N(c3ccccc3)C2=O)c2ccccc21,–,–,–,–,7.94µM,–
COc1ccc(-n2c(O)c(/C=N/NS(=O)(=O)c3ccc(C)cc3)c3ccccc3c2=O)cc1OC,–,–,–,?,5.01µM,–
C[C@H](NC(=O)[C@@H]1CSC2c3ccccc3C(=O)N21)C(=O)NC1CCCC1 (some centres undefined),–,·,–,5µM,–,·
N#Cc1c([N+](=O)[O-])cc([N+](=O)[O-])cc1S(=O)(=O)Cc1ccccc1,–,·,14.1µM,?,–,·
COc1ccccc1N=Nc1[nH]c2ccc(C)cc2c1O,–,–,–,–,–,3.55µM
O=C(NCc1cccnc1)C1c2ccccc2C(=O)N1Cc1ccccc1 (centres undefined),–,–,–,–,–,–
Nc1c(C(=O)Nc2ccc(F)c(F)c2)sc2nc(-c3ccncc3)ccc12,·,·,–,–,–,·
N#C/C(=C\c1ccc(O)c(O)c1)C(=O)Nc1ccccc1,–,·,–,–,–,–
CSc1nc2c(c(=O)[nH]c(=O)n2C)n1Cc1ccccc1,–,–[11.5 µM],–,–,–,·
O=C(Cn1nnc(-c2ccccc2Cl)n1)N/N=C/c1ccc2c(c1)OCO2,–,–,–,–,–,–
COc1ccc(S(=O)(=O)N2CCCCCC2)cc1C(=O)OCc1c(C)noc1C,–,–,–,–,–,–
COc1ccc(OC)c2c1C(=O)c1ccccc1C2=O,–,–,–,–,–,7.94µM
Cc1cccc(N=Nc2c(C)c(C#N)c(O)[nH]c2=O)c1,–,–,–,–,–,5.01µM
O=C1/C(=C/c2ccc(N3CCCC3)cc2)NC(=S)N1C1CC1,–,–,–,5.62µM,11.2µM,–
CNc1nc2c(N)ncnc2n1[C@@H]1O[C@@H]2COP(=O)(O)O[C@H]2[C@H]1O,·,·,–,·,·,·
CCCCOC(=O)c1ccc(N=Nc2c(C)c(C#N)c(O)[nH]c2=O)cc1,106.6,–,–,–,?,–
Cc1nnc(NN)n(N)c1=O,–,–,–,–,–,8.91µM
CCCC(=O)Nc1ccc(C(=O)Nc2nc(CC(=O)OCC)cs2)cc1,–,–,–,–,–,–
O=C(Nc1nc(-c2ccccn2)cs1)C1CCCC1,–,–,–,–,7.08µM,–
CCOC(=O)c1c(/N=C/C2=C(O)CCCC2=O)sc(C)c1C,–,–,–,–,–,–
CCOC(=O)c1ccc2c(c1)n(CCO)c(C)[n+]2CC,–,–,–,–,–,1.58µM
Cc1ccn(S(=O)(=O)c2ccc3oc(=O)ccc3c2)n1,–,10µM,–,–,–,·

# From PubChem BioAssay
